# High-throughput results as filed in PubChem BioAssay.
# HepG2 tox-1: kills HepG2 cells in TGF-b inhibitor counter-screen; HepG2 CAGA-GFP viability, ATP luminescence, 18 h; Potency, µM (doses to about 46.1 µM), actives largely listed as cytotoxic; hit rate 0.76% among 410,000; AID 588856
#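 HepG2 CAGA-GFP cells (1000/well, DMEM with 1% FBS) received compound, then TGF-beta at 500 pg/mL final, and were incubated 18 hours at 37 degrees C. Viability was read by CellTiter-Glo luminescence. Media-only wells were set as complete cell-killing and DMSO as no toxicity.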
# TDP1 cell noCPT: qHTS for Inhibitors of human tyrosyl-DNA phosphodiesterase 1 (TDP1): qHTS in cells in absence of CPT; DT40 Tdp1-/- hTDP1 cells, no CPT, ATP luminescence, 48 h; Potency, µM (series often up to 46.2 µM), usual class: inhibitors; hit rate 15% among 420,000; AID 686978, 2013; further: nearly all actives have a fitted effect of over 55% in size
#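 DT40 Tdp1-/-;hTDP1 cells, no CPT (DMSO vehicle only), 400 cells/well; compounds pin-transferred; ≥48 hr, 37 °C; CellTiter-Glo 30 min RT dark, luminescence read.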
# IL-1B inflam inh: inhibitors of inflammasome signaling (IL-1 beta secretion); THP-1 LPS/ATP IL-1B secretion, AlphaLISA, 16 h; stronger effect = lower value; activity change, % at 57.5 µM; AID 743279; hit rate 4.7% among 360,000; in the data active means activity change below about -50%; inconclusive means mostly about -30% to -49%
#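 Secreted IL-1B measured by AlphaLISA bead assay after 16 h compound exposure of THP-1 cells; compounds (final up to 57.5 uM) added 1 h before LPS (250 ng/mL) and ATP (1.25 mM) stimulation; lower signal means less secretion.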
# ASM inhibitor: inhibitors of human secretory acid sphingomyelinase; P17405; placental ASM, HMU-PC fluorogenic substrate, 60 min; Potency, µM (series often up to 57.5 µM), actives largely listed as inhibitors; hit rate 0.006% among 340,000; AID 504937
# Target sequence (P17405 47-631 limits assumed): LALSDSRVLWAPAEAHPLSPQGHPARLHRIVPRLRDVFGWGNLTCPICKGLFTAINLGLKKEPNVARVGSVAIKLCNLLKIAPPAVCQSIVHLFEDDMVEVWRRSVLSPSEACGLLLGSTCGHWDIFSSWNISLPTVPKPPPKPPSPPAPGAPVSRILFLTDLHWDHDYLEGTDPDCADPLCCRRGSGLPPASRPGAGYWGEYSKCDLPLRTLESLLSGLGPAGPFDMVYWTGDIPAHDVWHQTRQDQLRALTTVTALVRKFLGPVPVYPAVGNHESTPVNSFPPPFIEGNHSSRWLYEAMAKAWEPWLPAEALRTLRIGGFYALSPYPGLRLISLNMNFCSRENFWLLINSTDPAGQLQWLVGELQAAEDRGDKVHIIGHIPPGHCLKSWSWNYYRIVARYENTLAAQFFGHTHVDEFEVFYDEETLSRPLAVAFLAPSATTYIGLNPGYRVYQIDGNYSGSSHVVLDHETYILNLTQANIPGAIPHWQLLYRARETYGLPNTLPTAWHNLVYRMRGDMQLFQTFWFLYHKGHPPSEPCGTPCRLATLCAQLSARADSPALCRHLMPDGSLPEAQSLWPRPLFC
#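 Human placenta-derived ASM enzyme was preincubated with compound for 10 minutes at room temperature, then given fluorogenic substrate HMU-PC0 (9 uM final) for 60 minutes at 37 °C; a pH 10 stop preceded fluorescence reading at Ex 386/Em 447 nm.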
# TGFb inhibitor: inhibitors of TGF-b signaling. HepG2 CAGA-GFP TGF-b/SMAD3 reporter, GFP fluorescence, 18 h; TGF-beta stimulated, 500 pg/mL final. Potency, µM (top dose mostly 46.1 µM), hits mostly inhibitors. hit rate 1.2% among 410,000. AID 588855; further: nearly all actives have a fitted effect of over 65% in size
#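 Smad-responsive CAGA-GFP expression was quantified in HEPG2 cells exposed to compounds and 500 pg/mL final TGF-beta for 18 h at 37 degrees C; unstimulated wells defined full inhibition.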
# TDP1 cell CPT: growth inhibition of DT40 Tdp1-/-;hTDP1 cells with camptothecin (screen for TDP1 inhibitors); chicken DT40 Tdp1-/-;hTDP1 cells + 20 nM CPT, ATP luminescence, 48 h; Potency, µM (highest dose often 46.2 µM), usual class: inhibitors; hit rate 12% among 420,000; further: nearly all actives have a fitted effect of over 55% in size
#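 Cell growth measured by CellTiter-Glo luminescence after a minimum 48 h, 37 C compound exposure with 20 nM CPT in Tdp1-knockout DT40 cells stably expressing hTDP1, seeded 400/well; qHTS titration format.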
# TGFb confirm: confirmation of TGF-b signaling inhibitors in HepG2 reporter cells; shares compounds with TGFb inhibitor; hit rate 63% among 1,600; Potency, µM (series often up to 46.1 µM), actives largely listed as inhibitors; HepG2 CAGA-GFP TGF-b reporter, GFP fluorescence, 18 h; cells stimulated with TGF-beta, 500 pg/mL; further: nearly all actives have a fitted effect of over 65% in size
# HepG2 tox-2: toxic to HepG2 cells in TGF-b counterscreen. shares compounds with TGFb inhibitor. HepG2 CAGA-GFP viability, ATP luminescence, 18 h; cells stimulated with TGF-beta, 500 pg/mL. Potency, µM (titrated, usually from 46.1 µM), usual class: inhibitors. hit rate 27% among 1,600. AID 720535; further: nearly all actives have a fitted effect of over 70% in size
# CCL64 TGFb inh: blocks TGF-b signaling in CCL64 reporter cells; Potency, µM (top dose mostly 46.1 µM), most hits filed as inhibitors; shares compounds with TGFb inhibitor; hit rate 41% among 1,600; AID 720536; CCL64 CAGA-GFP reporter, TGF-b stimulated, GFP fluorescence, 18 h; further: nearly all actives have a fitted effect of over 65% in size
# TGFb COP inh: validation of TGF-b inhibitors in HepG2 COP promoter reporter | shares compounds with TGFb inhibitor | HepG2 COP-GFP TGF-b reporter, GFP fluorescence, 18 h; cells stimulated by added recombinant TGF-beta | Potency, µM (series often up to 46.1 µM), most hits filed as inhibitors | hit rate 3% among 1,600 | AID 720537; further: nearly all actives have a fitted effect of over 70% in size
# Hits are given with their value; – = inactive; ? = inconclusive; · = no result shown. Rows were chosen to be rich in hits. Some 19% of all compounds tested hit in one or more screens of this group. Unless noted, the call rests on the fitted dose curve; in most records, active means well fitted curve in the direction sought with a large enough effect; inconclusive means small, poorly fitted or top-dose-only effect, or another doubt; inactive means no such curve, though single readings can be large; an effect the other way counts as inactive or inconclusive.
SMILES,HepG2 tox-1,TDP1 cell noCPT,IL-1B inflam inh,ASM inhibitor,TGFb inhibitor,TDP1 cell CPT,TGFb confirm,HepG2 tox-2,CCL64 TGFb inh,TGFb COP inh
COc1ccc(/C=N/n2cnc3c([nH]c4ccc(F)cc43)c2=O)cc1CN1CCCC1,7.1µM,3.3µM,–,–,7.1µM,5.2µM,16µM,23µM,23µM,?
Cc1cc(C)cc(C(=O)NC(=S)Nc2ccc(Cc3ccncc3)cc2)c1,–,29µM,?,–,7.1µM,?,13µM,?,–,–
CNC(=O)C12CC3CC(C1)CC(c1ccc(C)cc1)(C3)C2,–,–,–,–,–,–,·,·,·,·
O=C([C@@H]1CCCN1C(=O)c1cccs1)N1CCN(S(=O)(=O)c2cccc(F)c2)CC1,–,–,–,–,–,–,·,·,·,·
NC(=O)CC(NC(=O)c1ccc(Br)cc1)c1ccc(N2CCC(Cc3ccccc3)CC2)c([N+](=O)[O-])c1 (stereo not drawn),–,–,–,–,10µM,16.4µM,?,20.6µM,?,–
CC1C(=O)N(Cc2cn(CCC3OCCCO3)nn2)CCS(=O)(=O)N1Cc1ccc(-c2ccc(Cl)cc2)cc1 (stereo not drawn),–,6.51µM,–,·,12.6µM,11.6µM,?,?,?,–
CCCCCCOc1ccc(N2C(=O)CC(N(CCc3ccc(S(N)(=O)=O)cc3)C(C)=O)C2=O)cc1 (stereo not drawn),–,?,–,–,?,–,?,–,–,–
O=C(CSC1=NNC(c2ccccn2)S1)Nc1ccc(C(F)(F)F)cc1 (stereo not drawn),–,3.66µM,–,–,?,4.11µM,–,–,?,–
O=C(CN1C(=O)NC2(CCCCC2)C1=O)Nc1cc(C(F)(F)F)ccc1N1CCOCC1,–,?,–,–,–,?,·,·,·,·
O=C(Nc1cccc(Cl)c1)Nc1nnc(-c2ccncc2)s1,–,5.8µM,–,–,7.94µM,7.31µM,10.3µM,?,6.51µM,–
COc1cc(C=CC(=O)c2ccccc2)cc(OC)c1OC,–,8.2µM,-115,·,10µM,5.8µM,18µM,?,16µM,–
NC(c1csc(NC(=O)Nc2cccc(Cl)c2)n1)c1ccccc1Cl (stereo not drawn),–,?,-106.6,·,10µM,?,18.4µM,?,?,–
Cc1ccc(NC(=O)/C=C/c2ccc([N+](=O)[O-])s2)c(C)c1,7.94µM,3.66µM,-95.6,–,5.01µM,2.59µM,?,10.3µM,4.11µM,–
Cc1ccc(NC(=O)Nc2nnc(-c3ccncc3)s2)cc1C,–,13µM,–,–,7.94µM,20.6µM,9.2µM,?,?,–
NC(=O)c1cccc(-c2ccnc3c2CC(C(=O)Nc2cccc(C(F)(F)F)c2)O3)c1 (stereo not drawn),–,18.4µM,–,·,12.6µM,18.4µM,20.6µM,–,–,–
Cc1ccc(SCc2[nH]nc3c2C2(CCSCC2)C(C#N)=C(N)O3)cc1,–,–,–,–,–,–,·,·,·,·
Cc1ccc(S(=O)(=O)N2CCCCC2)cc1C(=O)OC1CCCCC1=O (stereo not drawn),–,–,–,–,?,–,?,–,–,–
CCOc1ccc(Nc2sc(C(=O)c3cccc(OC)c3)c(N)c2S(=O)(=O)c2ccccc2)cc1,–,·,·,·,–,·,·,·,·,·
CCn1cc(C(=O)O)c(=O)c2cc(F)c(N3CCN(C(=S)NC(=O)c4ccc(OC)cc4)CC3)cc21,–,?,–,–,–,?,·,·,·,·
CC[C@]12c3[nH]c4cc(-c5ccco5)ccc4c3CCN1C(=O)[C@@H](CC(=O)NCCC1=CCCCC1)C[C@@H]2C(=O)N1CCN(C(=O)c2ccco2)CC1,–,18.4µM,-63.9,–,14.1µM,20.6µM,?,–,?,–
CC(C)N(C(=O)CN1CCC(c2nc3ccccc3[nH]2)CC1)C(C)C,–,–,–,–,–,–,·,·,·,·
N/C(=N\NS(=O)(=O)c1ccccc1Cl)c1ccccn1,–,–,–,–,–,–,·,·,·,·
COc1cccc(Cn2c(=O)c(-c3cn(C)c4ccccc34)nc3cnc(OC)nc32)c1,·,–,·,·,·,–,·,·,·,·
Cc1[nH]c2ccc(F)cc2c1CCNC(=O)c1cc2cc(Cl)ccc2oc1=O,–,–,·,·,–,–,·,·,·,·
COc1ccc(C)cc1S(=O)(=O)N(CC(=O)NCc1ccc(Cl)cc1)Cc1ccccc1,–,?,-61,–,13µM,21µM,?,?,?,–
COC(=O)Cn1ccc2cc(S(=O)(=O)N3CCCCCC3)ccc21,–,–,–,–,?,–,·,·,·,·
CC[C@]12c3[nH]c4ccc(Cl)cc4c3CCN1C(=O)[C@@H](CC(=O)NCC13CC4CC(CC(C4)C1)C3)C[C@@H]2C(=O)N1CCN(C(=O)C2CC2)CC1,–,3.26µM,–,–,10µM,8.2µM,9.2µM,?,23.1µM,–
Cc1ccc(NC(=O)CN2C(=O)CCSc3ccccc32)c(C)c1,–,·,·,·,–,·,·,·,·,·
Cc1cccc(CN2C(=O)NC(c3ccccc3)(c3ccccc3)C2=O)c1,–,?,–,–,22.4µM,?,?,?,?,–
